Assay outcomes as filed in PubChem BioAssay.
Most compounds without a hit are left out; they make up all but 3.5% or so of the library.
BoNT-A LC inh2 = inhibitors of Botulinum neurotoxin A light chain protease. multiplex microsphere protease substrate cleavage, flow cytometry. inhibition, % at 10 µM. 0.17% of 360,000 active; also: plate controls were buffer without enzyme for full effect and enzyme alone for no effect
Vc quorum ag = inducers of Vibrio cholerae quorum light production without autoinducers; 0.16% of 350,000 active; V. cholerae BH1578 lux reporter, luminescence, 6 h; activation, % at 18.7 µM; in the data active = activation mostly above about 9.7%, no sharp cut-off; inconclusive = no clear call, values can overlap the other calls; inactive = mostly below about 3.7%
Autofluor counter = compound fluorescence in toxin protease inhibitor counterscreen | compound autofluorescence counterscreen, microsphere flow cytometry; active compounds read high | fluorescence intensity (no concentration beside the values) | 3.1% of 360,000 active; in the data active = fluorescence intensity above about 16000; inconclusive = no clear call, values can overlap the other calls
Anthrax LF inh2 = anthrax lethal factor protease inhibition; P15917; multiplex microsphere protease cleavage assay, LF; inhibition, % at 10 µM; 0.12% of 360,000 active; AID 588501; also: plate controls were buffer without enzyme for full effect and enzyme alone for no effect
Target sequence (P15917 whole entry, looked up): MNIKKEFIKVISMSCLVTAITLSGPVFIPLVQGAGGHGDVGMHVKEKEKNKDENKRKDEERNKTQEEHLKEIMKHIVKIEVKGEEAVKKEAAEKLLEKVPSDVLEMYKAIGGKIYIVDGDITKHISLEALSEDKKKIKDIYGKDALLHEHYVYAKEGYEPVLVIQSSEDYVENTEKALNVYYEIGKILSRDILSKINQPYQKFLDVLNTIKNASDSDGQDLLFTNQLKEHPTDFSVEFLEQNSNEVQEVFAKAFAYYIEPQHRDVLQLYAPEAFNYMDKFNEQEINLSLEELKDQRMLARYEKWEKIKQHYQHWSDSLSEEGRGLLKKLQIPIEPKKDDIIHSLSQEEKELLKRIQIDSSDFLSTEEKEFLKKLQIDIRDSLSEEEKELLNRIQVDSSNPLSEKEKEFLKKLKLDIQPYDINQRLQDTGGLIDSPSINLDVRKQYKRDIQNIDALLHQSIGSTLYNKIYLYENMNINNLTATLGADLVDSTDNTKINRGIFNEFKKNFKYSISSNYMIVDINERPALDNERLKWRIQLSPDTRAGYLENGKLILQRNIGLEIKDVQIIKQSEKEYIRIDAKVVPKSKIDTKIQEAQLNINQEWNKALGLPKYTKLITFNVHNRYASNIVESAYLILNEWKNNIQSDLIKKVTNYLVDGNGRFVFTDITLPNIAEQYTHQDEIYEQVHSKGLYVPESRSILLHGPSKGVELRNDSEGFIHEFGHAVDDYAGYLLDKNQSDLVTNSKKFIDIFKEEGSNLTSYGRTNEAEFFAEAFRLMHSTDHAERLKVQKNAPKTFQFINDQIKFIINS
BoNT-F LC inh = blocks Botulinum neurotoxin F light chain protease. Multiplex microsphere protease cleavage assay, flow cytometry. inhibition, % at 10 µM. 0.22% of 360,000 active. AID 588497; in the data active = inhibition above about 35%, passing the limit was not always enough; inconclusive = no clear call, values can overlap the other calls; also: plate controls were buffer without enzyme for full effect and enzyme alone for no effect
* = called active by the depositor; i = inactive; ? = inconclusive; . = not tested or not shown. Rule as the data show it, unless noted: active = inhibition above about 30%; inconclusive = no clear call, values can overlap the other calls; inactive = below that.

SMILES	BoNT-A LC inh2	Vc quorum ag	Autofluor counter	Anthrax LF inh2	BoNT-F LC inh
CCCC(C)(C)C(=O)N1CCC1(C)C(=O)Nc1cccc2ccccc12 (stereo unspecified)	0	2	3797	-3	-8
Cc1ccc(C(=O)COC(=O)c2cc(=O)[nH]c3ccccc23)cc1C	-1	0	2646	-3	-3
Cc1ccc2nc(SCC(=O)c3ccc(Cl)s3)[nH]c2c1	0	i	19540*	-3	-2
COc1ccccc1NS(=O)(=O)c1cc(C(=O)N2CC(C)CC(C)C2)ccc1C (stereo unspecified)	?	i	22186*	0	2
CN(C)S(=O)(=O)c1cccc(NC(=O)CSc2cccc3cccnc23)c1	1	0	5487	-6	-5
COc1ccc(CNC(=O)C2CC(c3ccc(F)cc3)=NO2)cc1 (stereo unspecified)	1	0	22739*	-1	2
O=C(O)c1cc(-c2ccc(/C=C3/SC(=S)N(Cc4ccccc4)C3=O)o2)ccc1Cl	22	0	4996	15	4
COc1ccc(N(CC(=O)NCCSC2CCCCC2)S(C)(=O)=O)c(OC)c1	?	0	18476*	-1	-10
CCOC(=O)/C(C(N)=NCc1ccco1)=C(/O)c1ccccc1	0	-2	23453*	-1	-2
Cc1nn2c(C)nc3sc4c(c3c2nc1=O)CC(C)(C)OC4	-6	i	25222*	1	-6
CC(=O)N1CCN(c2ccc(NC(=O)c3ccc4c(c3)OCCO4)cc2Cl)CC1	-1	0	3713	-4	0
CN(Cc1cccs1)C(=O)C1CCN(S(=O)(=O)c2ccccc2)CC1	1	-2	6674	8	-6
CC(=O)N1CCC2(CC1)CC(=O)c1cc(OCC(=O)N3CCCC3)ccc1O2	0	-1	3581	1	1
CCOC(=O)C(O)(c1ccc(NC(=O)c2ccc(Cl)c(Cl)c2)cc1)C(F)(F)F (stereo unspecified)	.	-1	.	.	.
CC1=CC(=C(C#N)c2nc3ccccc3s2)C=C(C)N1c1ccc(F)cc1	36*	0	3300	20	15
O=C(CCNS(=O)(=O)c1ccc(Cl)cc1)NCc1cccnc1	-1	-1	23127*	-3	-1
CN(C)C(=O)CSc1nnc(-c2ccco2)n1-c1ccccc1	-1	0	3575	12	1
CC(=O)Nc1ccc(Cl)c(C(N)=O)c1	-1	i	19829*	0	-2
COCc1cc(=O)[nH]c(SCC(=O)Nc2ccccc2)n1	?	i	22752*	-4	-2
Cc1ccc(-c2nnn(CC(=O)N(Cc3cccs3)C(C(=O)NC3CCCC3)c3ccco3)n2)o1 (stereo unspecified)	-1	-1	16932*	-3	1
CCOc1ccc(NS(=O)(=O)c2ccc(C(=O)NCc3ccncc3)cc2)cc1	-176	i	42543*	-35	-232
C=CCCC(=O)N1C[C@@H](CO)[C@@H](NC)C[C@H]1c1ccccc1Br	0	.	4279	-3	5
O=C(CN1C(=O)NC2(CCCCC2)C1=O)N1CCN(S(=O)(=O)/C=C/c2ccccc2)CC1	7	-2	3848	-1	7
C=CCn1c(=O)/c(=C/c2ccsc2)s/c1=C(\C#N)C(=O)NCCN1CCOCC1	0	i	3951	-2	1
CSCCC(NS(=O)(=O)c1ccccc1F)C(=O)NCc1ccncc1 (stereo unspecified)	3	i	5045	-4	10
SMILES	BoNT-A LC inh2	Vc quorum ag	Autofluor counter	Anthrax LF inh2	BoNT-F LC inh
COC(=O)c1cc(C(=O)c2ccc(Cl)cc2Cl)cn1C	?	3	21700*	-2	0
Cc1ccc(C(=O)Nc2sc3c(c2C(=O)NCc2ccco2)CCCC3)cc1	-1	.	4637	-7	-34
Cc1nc2c(C(=O)N3CCC4(CC3)OCCO4)cnn2c(C)c1Cc1cccc(Cl)c1	0	1	3969	-2	-4
CN(C)c1nc(SCCOC(=O)COc2ccc(Cl)cc2Cl)nc(N(C)C)n1	?	i	7528	-4	10
CC(C)CCNC(=O)CSc1nc2ccccc2c(=O)[nH]1	-3	i	17172*	-4	-6
COc1ccccc1C(CNC(=O)c1cccc(S(=O)(=O)Nc2ccc(F)cc2)c1)N1CCCC1 (stereo unspecified)	2	1	25818*	3	6
O=C(Nc1cccc2ccccc12)NC(Cc1ccccc1)C(=O)O (stereo unspecified)	-1	-1	3219	13	3
O=C(NCc1ccncc1)c1cn(-c2ccccc2)nc1-c1cccnc1	0	0	4307	1	-1
COc1ccc(C(C(=O)NC(C)(C)C)N(CCc2ccccc2)C(=O)CCC(=O)Nc2cc(C)on2)cc1 (stereo unspecified)	-4	i	3107	-1	2
O=C(CSc1nncn1-c1ccccc1F)NC1CC1	0	i	4175	-2	-2
Cc1ccc(S(=O)(=O)NC(C)C(=O)NC(C)c2cccs2)cc1 (stereo unspecified)	4	0	3772	0	6
O=C1NCCCC2c3c(cc(Br)c(O)c3Br)OC12N1CCOCC1 (stereo unspecified)	6	i	20273*	4	9
CCOc1ccc(-n2c(=O)cc(N3CCN(c4ccccc4)CC3)[nH]c2=O)cc1	1	0	21972*	-4	1
